Test results as given in PubChem BioAssay AID720597 (Broad Institute, 2013).
Entries with a potency or affinity are not part of this list.

molecular target: NAD-dependent protein deacylase sirtuin-5, mitochondrial (Homo sapiens) (UniProt Q9NXA8); assay: blockers of sirtuin-5 peptide desuccinylation – biochemical, fluorescence imaging, cherry-pick, set 6, dose response (AID 720597); settings: Purified SirT5, succinyl-peptide-AMC/trypsin fluorescence; series mostly up to 15 µM; activity change, negative = inhibition: at the top concentration;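 also: lower AMC signal can also come from blocking the trypsin step; 0% = median of neutral control wells and -100% = median of positive control wells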
Sequence (Q9NXA8 whole entry, looked up): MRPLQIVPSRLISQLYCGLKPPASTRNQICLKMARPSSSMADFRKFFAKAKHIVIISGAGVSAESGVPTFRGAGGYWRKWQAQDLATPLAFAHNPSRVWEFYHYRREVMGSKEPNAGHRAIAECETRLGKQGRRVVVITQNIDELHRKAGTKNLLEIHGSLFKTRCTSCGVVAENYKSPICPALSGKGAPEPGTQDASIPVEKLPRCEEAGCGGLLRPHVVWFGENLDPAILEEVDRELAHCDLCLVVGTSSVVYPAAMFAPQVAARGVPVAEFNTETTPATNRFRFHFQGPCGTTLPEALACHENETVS

Activity change, negative = inhibition, inactive:
C[C@H]1CN([C@@H](C)CO)C(=O)c2cc(NS(=O)(=O)c3ccc(Cl)cc3)ccc2O[C@H]1CN(C)Cc1ccc(Cl)c(Cl)c1 -3.12%, COc1ccccc1S(=O)(=O)N(C)C[C@@H]1Oc2cc(C#CCC3CCCC3)ccc2S(=O)(=O)N([C@H](C)CO)C[C@H]1C -8.51%, COc1ccc(S(=O)(=O)Nc2ccc3c(c2)C(=O)N([C@@H](C)CO)C[C@H](C)[C@@H](CN(C)Cc2ccc(C(F)(F)F)cc2)OCCCC[C@H](C)O3)cc1 -3.79%, COc1ccc(CN2C[C@@H](O)COC[C@H]3O[C@H](CC(=O)NCCN4CCCC4)CC[C@@H]32)cc1 -17.3%, Cc1ccc(CN(C)C[C@@H]2OCc3cnnn3CCCC(=O)N([C@H](C)CO)C[C@@H]2C)cc1 2.7%, COc1ccc(S(=O)(=O)N(C)C[C@@H]2OCCCC[C@H](C)Oc3ccc(NS(=O)(=O)c4ccc(C)cc4)cc3C(=O)N([C@H](C)CO)C[C@@H]2C)cc1 -0.742%, CCC(=O)NC[C@H]1[C@@H](c2ccccc2)[C@H](CO)N1C(=O)C1CCC1 -5.07%, CN(C)C(=O)c1cccc(-c2ccc(C3[C@@H]4CN(C(=O)c5ccccn5)C[C@H]3N4)cc2)c1 (stereo not given in full) -21.8%, C[C@@H]1CN([C@@H](C)CO)C(=O)c2cccc(NS(=O)(=O)c3cn(C)cn3)c2O[C@H]1CN(C)C(=O)Nc1cccc2ccccc12 -7.45%, C[C@H](CO)N1C[C@H](C)[C@@H](CN(C)CC2CCCCC2)Oc2c(NC(=O)CCCCCC(=O)Nc3ccccc3N)cccc2C1=O -6.67%, C[C@H]1CN([C@@H](C)CO)S(=O)(=O)c2ccc(C3=CCCCC3)cc2O[C@H]1CN(C)S(=O)(=O)c1ccc(F)cc1 12.9%, CN(C)c1ccc2c(c1)[C@H]1C[C@H](CC(=O)NCc3ccc(Oc4ccccc4)cc3)O[C@H](CO)[C@H]1O2 14.7%, C[C@@H]1CN([C@H](C)CO)C(=O)Cc2cc(NS(=O)(=O)c3ccc(F)cc3)ccc2O[C@H]1CN(C)Cc1ccc(C(F)(F)F)cc1 -21.2%, Cc1ccc(S(=O)(=O)N(C)C[C@@H]2OCCCC[C@H](C)Oc3ccc(NS(=O)(=O)c4ccc(F)cc4)cc3C(=O)N([C@H](C)CO)C[C@@H]2C)cc1 -20.2%, C[C@H]1CN([C@@H](C)CO)S(=O)(=O)c2ccc(C#CC(C)(C)O)cc2O[C@@H]1CN(C)Cc1ccc(-c2ccccc2)cc1 -4.96%, C[C@@H]1CN([C@H](C)CO)C(=O)Cc2cc(NC(=O)Cc3cn(C)c4ccccc34)ccc2O[C@@H]1CN(C)C 11.5%, C[C@H](CO)N1C[C@H](C)[C@@H](CN(C)Cc2ccc(Cl)c(Cl)c2)OCCCC[C@H](C)Oc2ccc(NS(=O)(=O)c3cccs3)cc2C1=O -30.5%, CNC[C@@H]1Oc2ccc(NC(=O)Nc3ccc(F)cc3)cc2CC(=O)N([C@H](C)CO)C[C@H]1C 3.83%, COc1ccc(S(=O)(=O)N[C@H]2C=C[C@@H](CC(=O)NCCc3ccncc3)O[C@H]2CO)cc1 -4.77%, CO[C@H]1CN(C)C(=O)c2cc(NC(=O)CC(F)(F)F)ccc2OC[C@@H](C)N(C(=O)C2CCCCC2)C[C@@H]1C -13.9%, COc1ccc(S(=O)(=O)Nc2ccc3c(c2)C(=O)N([C@@H](C)CO)C[C@@H](C)[C@H](CN(C)Cc2ccc(C(F)(F)F)cc2)OCCCC[C@H](C)O3)cc1 -2.54%, COc1ccc(NC(=O)Nc2ccc3c(c2)C(=O)N([C@@H](C)CO)C[C@@H](C)[C@@H](CN(C)Cc2ccc(C(F)(F)F)cc2)O3)cc1 -1.17% [at 3.8 µM], C[C@@H]1CCCCO[C@@H](CN(C)S(=O)(=O)c2ccc(Cl)cc2)[C@H](C)CN([C@@H](C)CO)C(=O)c2cc(NS(=O)(=O)c3ccccc3)ccc2O1 -16.3%, C[C@@H]1CN([C@@H](C)CO)C(=O)Cc2cc(NS(=O)(=O)c3ccccc3)ccc2O[C@H]1CN(C)CC1CCCCC1 -21.3%, COc1ccccc1-c1ccc2c(c1)O[C@H](CN(C)S(=O)(=O)c1ccccc1)[C@@H](C)CN([C@@H](C)CO)S2(=O)=O 9.71%, CC(C)C#Cc1cnc2c(c1)C(=O)N([C@H](C)CO)C[C@H](C)[C@@H](CN(C)C(=O)CN1CCOCC1)O2 -8.28%, O=C(NCC[C@@H]1CC[C@H](NS(=O)(=O)c2cccc(F)c2)[C@@H](CO)O1)C1CCOCC1 15.4%, CN(C)C(=O)c1cccc(-c2ccc([C@@H]3[C@@H](CO)N4CCCCN(S(C)(=O)=O)C[C@@H]34)cc2)c1 19.7%, CO[C@@H](CN(C)Cc1ccc2c(c1)OCO2)[C@@H](C)CN(C(=O)Nc1ccc(F)cc1)[C@H](C)CO -0.984% [at 16 µM], COc1cccc(S(=O)(=O)N(C)C[C@@H]2Oc3cc(C4=CCCCC4)ccc3S(=O)(=O)N([C@H](C)CO)C[C@H]2C)c1 10.5%, COc1ccc(CN(C)C[C@H]2Oc3c(NC(=O)Nc4ccc(F)cc4)cccc3C(=O)N([C@@H](C)CO)C[C@@H]2C)cc1 -22.5%, COCC(=O)Nc1ccc2c(c1)OC[C@H](C)N(CC1CC1)C[C@@H](C)[C@@H](OC)CN(C)C2=O 13.3%, CCCC#Cc1ccc2c(c1)O[C@H](CN(C)Cc1ccccc1)[C@@H](C)CN([C@H](C)CO)S2(=O)=O -1.29%, COc1ccc(S(=O)(=O)N(C)C[C@@H]2Oc3ncc(C#CCN(C)C)cc3C(=O)N([C@H](C)CO)C[C@@H]2C)cc1 -13.5%, CCC(=O)N1CC2(C1)[C@H](c1ccccc1)[C@H](CO)N2Cc1ccccc1OC -0.469%, C[C@@H](O)C#Cc1ccc([C@@H]2[C@H]3CN(C(=O)c4cccc(F)c4)CCCCN3[C@H]2CO)cc1 -5.1%, O=C(NC1CCCC1)N1CCCCN2[C@H](C1)[C@H](c1ccc(/C=C/c3ccccc3)cc1)[C@@H]2CO -2.21%, C[C@@H]1CN([C@@H](C)CO)C(=O)Cc2cc(NS(=O)(=O)c3ccc(F)cc3)ccc2O[C@@H]1CN(C)Cc1ccc(C(F)(F)F)cc1 -12.2%, COc1ccc(NC(=O)Nc2ccc3c(c2)C(=O)N([C@@H](C)CO)C[C@@H](C)[C@@H](CN(C)Cc2ccncc2)O3)cc1 -15.8% [at 16 µM], C[C@H](CO)N1C[C@H](C)[C@H](CN(C)Cc2ccc(-c3ccccc3)cc2)Oc2cc(C#C[C@@H](C)O)ccc2S1(=O)=O -18.9%
